# Experimental data: PubChem BioAssay AID488857 (Sanford-Burnham Center for Chemical Genomics, 2010)
# The campaign covered roughly 1,400 compounds. About 560 (40%) were called active.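 Rule for the calls: active = mean inhibition over duplicate tests at 10 µM above 50%; inactive = the rest.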 So high a share suggests a set chosen from earlier hits. Some of the results follow.
# Experiment: ASC/caspase-1 reporter retest in S. cerevisiae at one dose, specificity check for NALP1 project (AID 488857)
# Details: S. cerevisiae ASC/Caspase-1, beta-galactosidase luminescence, 24 h; at 10 µM; active compounds read high
row,SMILES,inhibition
1,CCCCN(C)CCC(=O)Nc1ccc(Cl)cc1,39.2% (inactive)
2,CCN(CC)CCN1C(=O)c2ccccc2NC1c1ccc(N(C)C)cc1 (configuration not stated),31.9% (inactive)
3,CCOc1cccc(N2C(=O)CC(N3CCN(c4ccc(S(=O)(=O)CC)cc4)CC3)C2=O)c1 (configuration not stated),34.4% (inactive)
4,C=C1SC(Nc2c(C)cccc2C)=NC12CCCCC2,47.3% (inactive)
5,CCc1cccc(CC)c1NC(=S)NCCc1c(C)[nH]c2ccccc12,50.6% (active)
6,Cc1ccc(-c2nc3cnccn3c2Nc2c(C)cccc2C)o1,54.5% (active)
7,COc1ccc(CNc2cccc(F)c2)cc1Br,72.2% (active)
8,N=c1ccn(Cc2ccc(Cl)cc2Cl)cc1,38% (inactive)
9,Cc1cccc2sc(N(CCCN(C)C)C(=O)CCS(=O)(=O)c3ccccc3)nc12,71.3% (active)
10,CCCCSc1nnc(CCNC(=O)OC(C)(C)C)o1,47.8% (inactive)
11,O=C(/C=C/c1cccc([N+](=O)[O-])c1)c1ccco1,36% (inactive)
12,Cc1ccc(C(C)C)cc1OCCN1CCCC1,54.6% (active)
13,CCc1cccc2c(C(=O)CSc3nncn3-c3ccc(OC)cc3)c[nH]c12,38.1% (inactive)
14,COC(=O)c1cc(=O)n(-c2ccc(F)cc2)c(=Nc2ccc(F)cc2)s1,39.8% (inactive)
15,NC(=NCCc1ccc(Cl)cc1)NS(=O)(=O)c1ccc(F)cc1,23.1% (inactive)
16,Cc1ccc2nc(N(CCCN(C)C)C(=O)CCc3ccccc3)sc2c1,54.9% (active)
17,Cc1ccc(C(=O)NCc2ccco2)cc1S(=O)(=O)Nc1cccc(Cl)c1,38.6% (inactive)
18,CCn1cc(C(=O)O)c(=O)c2cc(F)c(N3CCNCC3)cc21,30.4% (inactive)
19,COc1cccc(C(=O)N2CCCC(c3nc(-c4cccs4)no3)C2)c1 (configuration not stated),22.3% (inactive)
20,COc1ccc(N(CCC#N)S(=O)(=O)c2ccc(Cl)cc2)cc1,26.1% (inactive)
21,COC(=O)c1ccc(NC(=O)CN2C(=O)CNC2=O)cc1,30.4% (inactive)
22,CCOC(=O)C1CCCN(Cc2ccc(OCC)cc2)C1 (configuration not stated),30.4% (inactive)
23,COc1ccc(/C=C\c2onc(C)c2S(=O)(=O)N2CCC(C(=O)NCc3ccco3)CC2)cc1,42% (inactive)
24,CC(=O)N1CC[n+]2c(-c3ccc(Cl)cc3Cl)csc21,23.9% (inactive)
25,FC(F)Oc1ccc(/C=N/c2c(-c3ccc(OC(F)F)cc3)nc3n2CCS3)cc1,47.1% (inactive)
26,O=S(=O)(Cc1cc(Sc2ccccc2)nc(-c2ccccc2)n1)c1ccccc1,33.7% (inactive)

row,SMILES,inhibition
1,Cn1ncc(S(=O)(=O)Cc2ccccc2)c(Cl)c1=O,39.1% (inactive)
2,CC1(O)N(Cc2ccccc2)C(=O)OC12CCCCC2 (configuration not stated),45.9% (inactive)
3,CCCCNC(=O)COC(=O)c1ccc(Cl)c(S(N)(=O)=O)c1,37.4% (inactive)
4,O=[N+]([O-])c1ccc2cn(-c3ccccc3)nc2c1,41.1% (inactive)
5,N#Cc1ccc(Oc2nc(Nc3ccc(F)cc3)nc(N3CCCC3)n2)cc1,37.5% (inactive)
6,Cc1ccc(CN2CCN(/N=C/c3ccc(C(F)(F)F)cc3)CC2)c(C)c1,50.5% (active)
7,CCOc1ccc(/C=C/C(=O)c2ccccc2)cc1OC,55.5% (active)
8,O=C(CCl)Nc1nc(-c2ccco2)c(-c2ccco2)s1,26.5% (inactive)
9,Nc1nc(-c2ccc(Oc3ccccc3)cc2)cs1,99.7% (active)
10,O=C(O)/C=C/C(=O)OC1CC2CCC1C2 (configuration not stated),23.1% (inactive)
11,CCn1c2ccccc2c2cc(NC(=O)c3ccc(C)c([N+](=O)[O-])c3)ccc21,45.8% (inactive)
12,CCOc1ccc(N=c2oc3cc(O)ccc3cc2C(=O)NCC2CCCO2)cc1 (configuration not stated),33% (inactive)
13,COc1cc(/C=C/C(=O)c2ccc(Cl)s2)cc(OC)c1O,63.6% (active)
14,CCOc1ccc(C2N(c3ccc(F)cc3)C(=O)C3CCCN32)cc1 (configuration not stated),26.1% (inactive)
15,Cc1cccc(NC2=C(Cl)C(=O)OC2NC(=O)c2ccccc2)c1 (configuration not stated),23.1% (inactive)
16,O=C(/C=C/c1ccccc1Cl)c1ccc[nH]1,67.8% (active)
17,CCn1c(COc2ccccc2C)nnc1SCC(=O)N1CCN(c2ccccc2)CC1,40.5% (inactive)
18,c1cnc2c(c1)ccc1cccnc12,84.1% (active)
19,C=CCc1cc(Cl)ccc1OCCNCCCOC,48.5% (inactive)
20,CCN(c1cccc(C)c1)S(=O)(=O)c1cccc(C(=O)O)c1,32.3% (inactive)
21,CC(C)Cc1nnc(NC(=O)CSc2nc(N)cc(=O)[nH]2)s1,25.6% (inactive)
22,Cc1cccc2sc(N(CCCN(C)C)C(=O)c3sc4ccccc4c3Cl)nc12,63.2% (active)
23,O=[N+]([O-])c1ccc(-n2nnnc2-c2ccccc2)cc1,19.9% (inactive)
24,COC(=O)Nc1nc(C)c(C(=O)c2ccccc2)s1,47.8% (inactive)
25,CCOCC(O)CNC(=O)c1ccc(OC2CCN(C(=O)c3cccnc3)CC2)cc1 (configuration not stated),29.2% (inactive)
26,Cc1ccc(C(=O)/C=C/c2ccc3c(c2)OCO3)o1,32.1% (inactive)

row,SMILES,inhibition
1,CCCOc1ccc(OCCSc2ncccn2)cc1,50.8% (active)
2,O=C(c1ccc(COc2ccccc2Br)cc1)N1CCCCC1,52.2% (active)
3,O=C(CC1Sc2ncnn2C1=O)Nc1ccc(Br)cc1 (configuration not stated),33.6% (inactive)
4,Cc1ccc(NC(=O)Cn2cccc2)c(C)c1,28.5% (inactive)
5,CCCN(CCC)C(=O)Cn1c(=O)n(CCCCC(=O)NCc2ccco2)c(=O)c2ccccc21,49% (inactive)
6,O=C(NC(=S)Nc1cccnc1)c1cc2ccccc2o1,69.7% (active)
7,Cc1nc2c(=O)n(C)c(=O)n(C)c2nc1Cl,25.6% (inactive)
8,OC(CNCCc1ccc(C(F)(F)F)cc1)COc1cccc2ccccc12 (configuration not stated),59.9% (active)
9,CN(C)C(CNC(=O)CCCOc1ccccc1)c1ccco1 (configuration not stated),39.1% (inactive)
10,O=C(CN1CCc2ccccc2C1)NCc1ccco1,36.3% (inactive)
11,Cc1cc(Cl)c(OCCCn2ccnc2)c(Br)c1,64.8% (active)
12,CC1(C)CC(=O)C2=C(C1)OC(N)=C([N+](=O)[O-])C2c1cccs1 (configuration not stated),39.2% (inactive)
13,COc1cc(C2SCC(=O)N2CCCN(C)C)cc(OC)c1OC (configuration not stated),23.1% (inactive)
14,O=C(O)CCCCc1nc2ccccc2s1,32% (inactive)
15,CCCCNC(=O)Nc1nnc(-c2ccc(Cl)cc2)o1,54.4% (active)
16,Cc1cc(N2CCOCC2)n2ncc(-c3ccccc3)c2n1,71.5% (active)
17,COc1ccccc1N1C(=O)C2CCC(c3ccccc3)CC2C1=O (configuration not stated),27.9% (inactive)
18,CC1CCN(CCOc2ccc(Cl)c(Cl)c2)CC1,56.5% (active)
19,CC1CCN(CCOc2ccc(OCc3ccccc3)cc2)CC1,59.3% (active)
20,CCOC(=O)c1ccc(N2C(=O)C=CC2=O)cc1,82.3% (active)
21,CCOC(=O)c1nnc(-c2ccc(C)cc2)nc1Sc1ccc(Cl)cc1,29.1% (inactive)
22,CCOC(=O)c1c(C)c(C(=O)NCCCOC(C)C)c(C)n1C,26.7% (inactive)
23,Cc1c(Cl)cccc1NC(=O)c1cccc(OC(F)F)c1,68.8% (active)
24,COc1ccc2nc3oc(C(=O)Nc4ccc(OC)c(OC)c4)cc3cc2c1,36.3% (inactive)
25,O=C1C2C3C=CC(C2C(=O)N1CCCO)C1C2C(=O)N(CCCO)C(=O)C2C31 (configuration not stated),40.4% (inactive)
26,O=C(Nc1ccc(Cl)c(Cl)c1)c1ccncc1,44.9% (inactive)

row,SMILES,inhibition
1,Oc1c(Cl)cc(Cl)c2c1NCCC2,64.7% (active)
2,CCCCCCC1CCC(C(=O)Nn2c(C)nc3ccccc3c2=O)CC1 (configuration not stated),49% (inactive)
3,CC1=C(OC(=O)c2ccc(Br)cc2)C(C)(C)C(c2ccccc2)OC1=O (configuration not stated),22% (inactive)
4,CCCCCCC(=O)N(O)C1CC(=O)N(Cc2ccccc2)C1=O (configuration not stated),27.9% (inactive)
5,O=C(c1cc(-c2ccc(O)cc2)on1)N1CCc2ccccc2C1,58.4% (active)
6,Oc1ccc2ccccc2c1CN1CCN(c2ccccc2)CC1,45.1% (inactive)
7,N#CC(C#N)=C(Nc1ccc(F)cc1)SCc1cccc(Br)c1,83.2% (active)
8,CCn1c(C)[n+](CC(O)COCC2CC=CCC2)c2ccccc21 (configuration not stated),41.3% (inactive)
9,C=CCNCCCCOc1ccc(Br)cc1C,46.5% (inactive)
10,CN(C)CCN(C(=O)/C=C/c1cccs1)c1nc2c(F)cc(F)cc2s1,65.1% (active)
11,CN(C)CCCN(C(=O)c1ccc2c(c1)CCCC2)c1nc2ccc(F)cc2s1,61.3% (active)
12,COc1cccc(CNc2ccc3c(c2)CCC3)c1,30.4% (inactive)
13,COc1ccc(CCNC(=O)c2sc3cc(C)ccc3c2Cl)cc1,43.6% (inactive)
14,COc1ccc(N=c2cc(-c3ccc(OC)cc3)oc3ccccc23)cc1,54.5% (active)
15,Cc1noc(C)c1S(=O)(=O)N1CCC(C(=O)N2CCC(N3CCCCC3)CC2)CC1,23.3% (inactive)
16,CC1CCCN(CCOCCOc2ccc(Br)cc2Cl)C1 (configuration not stated),59.5% (active)
17,Cc1cc(Nc2ccccc2)nn1C(=O)c1ccccc1,58% (active)
18,CCOC(=O)C(C(=O)OCC)C(C(=O)OCC)N1CCOCC1 (configuration not stated),53.2% (active)
19,Cc1cccc(Cn2c(C(C)(C)C)cc3cccnc32)c1,47.4% (inactive)
20,O=C(O)C1CCN(C(=O)c2csc(-c3ccc4c(c3)CCO4)n2)CC1,38.6% (inactive)
21,CCOC(=O)c1c(C)n(C)c2cc(-c3ccc(C)cc3)c(O)cc12,41.5% (inactive)
22,COc1ccc(NC(=S)SC)cc1OC,60.2% (active)
23,CCOC(=O)N1CCN(c2ccc(Cl)c(Cl)c2)CC1,68.9% (active)
24,O=C(NCc1cccs1)c1csc2ccccc12,57.2% (active)
